Experimental data as given in PubChem BioAssay (NCI).
The panel holds about 83,000 compounds, 20% with a hit somewhere; the sample as a whole holds those more often.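 Assay: single dose, 48 h. Readout: percent growth (0 = no net growth; negative = cell death). Active: <10.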 A number with no mark means an inactive call. Active and inactive are the calls of the source.

tested on: HL-60(TB) leukemia; assay: NCI-60 one-dose screen, 48 h (100 = growth as untreated, 0 = no growth, -100 = all killed); conditions: 10 µM unless noted

Structure (SMILES) | growth
Cc1ccc2c(-c3nnc(N)s3)cc(=O)oc2c1C | 100%
Cn1c(COC(=O)NCCc2ccccn2)nc2c(N3CCOCC3)nc(Cl)nc21 | -36.9% (active)
CCOC(=O)/C(=C\c1ccc(-c2ccccc2)cc1)C(C)=O | 93.7%
Cc1ccc2c(n1)C(=O)C(Br)=C(C1CCCC1)C2=O | 76.1%
Cc1cc(NCCCN(C)C)c2ccc3c(ccc4c(NCCCN(C)C)cc(C)nc43)c2n1 | -60.2% (active)
N#C/C(=C\c1ccc([N+](=O)[O-])s1)c1nc2cc(Br)ccc2s1 | 17.7%
CCCCCCCCCCCCCCCC[N+]1(C)CCN(SN2CC[N+](C)(CCCCCCCCCCCCCCCC)CC2)CC1 | 0.773% (active)
Cc1ccc(S(=O)(=O)c2nc(-c3ccccc3)oc2Sc2nc3ccccc3s2)cc1 | 71.9%
C/C=C(/C(=O)NC(N)=O)C(C)C | 91%
O=C1C(=O)c2c(nc3ccc(Cl)cn23)-c2ccccc21 | -79.7% (active)
O=[N+]([O-])/C(=C\c1ccco1)c1ccccc1Cl | 81.6%
COC(=O)CNS(=O)(=O)c1ccc2c(c1)Cc1cc(S(=O)(=O)NCC(=O)OC)ccc1-2 | 98.5%
CC1CCc2c(sc(NC(=O)CSc3nnc4ccccn34)c2C(N)=O)C1 (stereo not given) | 74.9%
COC(=O)Nc1nc2ccc(S(=O)c3ccccc3)cc2[nH]1 (stereo not given) | 22.7%
CC1(C)CC(=O)c2c(nc3ccc(Cl)cc3c2-c2ccccc2)C1 | 82.3%
Cn1ccc(=O)c(S(N)(=O)=O)c1 | 96.4%
COc1ccc(C2=NN(C(=O)c3cc(OC)c(OC)c(OC)c3)C(c3ccc(C#N)cc3)C2)cc1OC (stereo not given) | 4.24% (active)
CNCCCNc1nc2ccccc2c2c(=O)c3cc(Cl)ccc3sc12 | -55.2% (active)
CCN(CC)c1ccc2nc3ccc(N=Nc4ccc(O)cc4)cc3[n+](-c3ccccc3)c2c1 | 21.8%
CCOC(=O)c1cnc2c(C)cc(C)cc2c1NCCCN(C)C | 9.86% (active)

Structure (SMILES) | growth
COc1cc(C(=O)/C=C/c2c(-c3cccs3)nc3ccccn23)cc(OC)c1OC | -14.2% (active)
[Cu+].[NH-][C@H]1C[N-]C(=O)[C@H]([C@H]2CCN=C(N)N2)[N-]C(=O)/C(=C\NC(N)=O)[N-]C(=O)[C@H](CNC(=O)C[C@@H](N)CCCN)[N-]C(=O)[C@H](CO)[N-]C1=O | 104%
CN(C)N1C(=O)c2c(Cl)c(Cl)c(Cl)c(Cl)c2C1=O | 95.8%
O=C1/C(=C/c2ccc([N+](=O)[O-])s2)Oc2ccccc21 | -7.99% (active)
COC1/C=C\OC2(C)Oc3c(C)c(O)c4c(O)c(c(CN(C)CCO)c(O)c4c3C2=O)NC(=O)/C(C)=C\C=C/C(C)C(O)C(C)C(O)C(C)C(OC(C)=O)C1C (stereo not given) | 114%
CCC(C)CC(N)O (stereo not given) | 120%
CNCCNc1nc2ccccc2c2c(=O)c3cccc(C)c3sc12 | -39.8% (active)
CC(=O)Nc1scc[n+]1Cc1ccccc1 | 55.3%
O=C(Nc1cccc(-c2nc3ccccc3[nH]2)c1)c1cccc(NC(=O)c2ccco2)c1 | 88.9%
O=C(N/N=C/c1c[nH]c2ccccc12)c1cc(-c2ccccc2)on1 | 73.4%
COc1ccc2c(c1)c(-c1nc(-c3c[nH]c4c(Cl)nccc34)cs1)cn2C | 108%
CCOC(=O)CN1/C(=N/c2sc3c(c2C(=O)OCC)CCN(C(=O)OCC)C3)SC(=O)/C1=C\C(=O)OC | 79.9%
O=CNc1c(Cl)cc2c(c1Cl)Cc1cc([N+](=O)[O-])ccc1-2 | 17.5%
Nc1nc(N)c(N=Nc2ccc(C(=O)O)cc2)c(N)n1 | 90%
Clc1cc(Cl)c(Cl)c(-c2nnc(SCc3ccncc3Br)o2)c1 | 88.8%
Fc1ccc(-c2nnc(/C=C/c3cn(-c4ccccc4)nc3-c3ccccc3)o2)cc1 | 94.2%
COCCNc1ccc2c3c(cccc13)C(=O)N(CCN(C)C)C2=O | -17% (active)
Cc1n[nH]c(C)c1-c1c(C)n[nH]c1C | -6.88% (active)
CN1CCN(c2ccc(Nc3ncc(Cl)c(NC[C@@H]4CCCO4)n3)cc2)CC1 | -6.65% (active)
C#COc1cccc(Nc2ncnc3cc(NC(=O)[C@H](C)Cl)ccc23)c1 | 99.4% [6.25 µM]
